High-throughput results as filed in PubChem BioAssay.
VP16 counter – VP16 counterscreen qHTS for inhibitors of ROR gamma transcriptional activity; Drosophila S2 Gal4-VP16 UAS-luciferase, luminescence, 20 h; Potency, µM (titrated, usually from 53.6 µM), inactives show at the top dose activity, negative = inhibition, usual class: inhibitors; 310,000 compounds, 3.5% hits;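 further: Gal4-VP16 expression switched on by copper sulfate through the metallothionein promoter; nearly all actives have a fitted effect of over 50% in size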
RORg inh – qHTS for inhibitors of ROR gamma transcriptional activity; Nuclear receptor ROR-gamma (Mus musculus), P51450; Drosophila S2 Gal4-RORgamma UAS-luciferase reporter, 20 h; Potency, µM (highest dose often 53.6 µM), inactives show at the top dose activity change, negative = inhibition, actives largely listed as inhibitors; 310,000 compounds, 5.4% hits; further: nearly all actives have a fitted effect of over 60% in size
Target sequence (P51450 whole entry, looked up, the tested form may be a part): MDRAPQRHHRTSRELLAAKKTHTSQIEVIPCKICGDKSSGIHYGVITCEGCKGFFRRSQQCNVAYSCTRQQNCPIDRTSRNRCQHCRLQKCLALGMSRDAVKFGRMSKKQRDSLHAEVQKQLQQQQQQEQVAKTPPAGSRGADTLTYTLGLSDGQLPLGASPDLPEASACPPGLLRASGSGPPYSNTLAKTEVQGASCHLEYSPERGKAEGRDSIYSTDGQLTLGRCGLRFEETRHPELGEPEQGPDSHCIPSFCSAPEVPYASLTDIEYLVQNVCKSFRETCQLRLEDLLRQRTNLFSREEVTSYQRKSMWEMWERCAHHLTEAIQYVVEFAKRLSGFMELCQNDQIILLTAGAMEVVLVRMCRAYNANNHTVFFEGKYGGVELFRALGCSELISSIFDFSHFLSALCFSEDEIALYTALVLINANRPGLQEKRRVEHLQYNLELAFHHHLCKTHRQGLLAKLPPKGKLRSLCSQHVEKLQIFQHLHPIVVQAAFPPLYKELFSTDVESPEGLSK
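Stably transfected Drosophila Schneider cells are the test system, with ROR gamma fused to Gal4 and luciferase under UAS control; luminescence is read after 20 hr of 700 uM copper sulfate induction at ambient temperature.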
KinaseGlo FLuc – Counterscreen for Luciferase (Kinase-Glo TM) Inhibition. Kinase-Glo luciferase, ATP luminescence, 8 min. Luciferin 4-monooxygenase (Photuris pensylvanica), Q27757. Potency, µM (highest dose often 38.3 µM), for the others: at the top dose activity change, negative = inhibition, actives largely listed as inhibitors. 200,000 compounds, 0.28% hits; further: nearly all actives have a fitted effect of over 60% in size
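Inhibition of Kinase-Glo luciferase light generation was assessed at 10 uM ATP in pH 7.2 imidazole buffer, with luminescence measured after eight minutes at ambient temperature.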
* marks the source's active call; other numbers are inactive results; ? = inconclusive; . = no result shown; [ ] = dose if it differs, or a comment. Only some compounds are listed: those with a hit (about 6.4% of all), similar ones and a draw of the others. The call rests on the fitted dose curve; in most records, active means well fitted curve in the direction sought with a large enough effect; inconclusive means small, poorly fitted or top-dose-only effect, or another doubt; inactive means no such curve, though single readings can be large; an effect the other way counts as inactive or inconclusive. On the % scale 0 is the no-effect control and ±100 the full control effect; potency means the concentration at half of the fitted maximal effect.

SMILES	VP16 counter	RORg inh	KinaseGlo FLuc
Cc1occc(=O)c1OCc1ccc(Cl)cc1Cl	0.6%	7.8%	.
CC1=NOC2(C1)N(C)c1ccccc1C2(C)C (centres undefined)	-8.9%	1.5%	-1.6%
N#C/C(=C\c1ccccc1)C(=O)OCC(=O)N1CCCC1	-7.5%	-19.0%	0.2%
COc1ccccc1/C=C\C=N\n1c(C2CCCCC2)n[nH]c1=S	?	2.24µM*	1.7%
C/C(Cn1cnc([N+](=O)[O-])n1)=N/NC(=O)COc1ccccc1Cl	?	-35.4%	1.6%
O=S(=O)(Cc1cc(N2CCOCC2)nc(-c2ccccn2)n1)c1ccccc1	-19.0%	15.8µM*	2.9%
O=C(O)c1ccc2c(c1)C(=O)N([C@H](Cc1c3ccccc3cc3ccccc13)C(=O)O)C2=O	-6.3%	-1.9%	.
COc1ccc(C(C)=O)cc1CSc1nnc(C)n1-c1ccccc1	13.0%	0.0%	0.1%
COc1ccc(/C=N/NC(=O)c2ccncc2)c(OC)c1	21.0%	-21.4%	.
Cc1[nH]nc2c1C(c1ccc(F)cc1)C(C#N)=C(N)O2 (centres undefined)	-5.3%	29.7%	1.6%
CC(C)C(=O)N1CCN(c2ccc(NC(=O)c3ccc4c(c3)OCCO4)cc2)CC1	-2.5%	-20.5%	-3.0%
CSc1nnc(-c2cc[n+](C)cc2)n1CCO	-8.2%	-7.6%	0.8%
O=[N+]([O-])c1ccc2[nH]c(O)c(N=NC(=S)NCC3CCCO3)c2c1 (centres undefined)	?	3.98µM*	1.6%
CNC(=O)c1sc2nc(-c3ccc(OC)cc3)cn2c1C	9.8%	4.3%	4.2%
Cc1cc(/C=N/NC(=O)c2ccc(O)cc2)c(C)n1C1CC1	?	12.6µM*	2.4%
COc1ccc(CCn2c(S)nc3ccccc3c2=O)cc1	?	3.16µM*	.
Cc1nc2cc(Cl)ccc2n1-c1ccccc1	-21.6%	15.8µM*	4.3%
COC(=O)c1cc(S(=O)(=O)N2CCCCCC2)c[nH]1	0.4%	3.3%	.
COc1ccc([C@]23Cc4cc(C#N)ccc4[C@H](O2)c2c(cc(C)n(Cc4ccccc4)c2=O)O3)cc1	7.0%[10 µM]	-11.4%[10 µM]	.
COc1cccc2cc(-c3ccnc(=S)[nH]3)oc12	?	2.82µM*	-0.3%
CC1CC=CC2C1C(=O)N(Cc1ccccc1)C2c1cccc([N+](=O)[O-])c1 (centres undefined)	-3.0%	?	.
COCCn1c(COc2ccc(C)cc2)nc2ccccc21	-15.8%	11.2µM*	-16.1%
COc1ccccc1CNC(=O)C1CCCN(S(=O)(=O)c2cccs2)C1 (centres undefined)	-7.0%	19.4%	.
CC(=O)Nc1ccc(C23CC4CC(CC(C4)C2)C3)cc1	17.4%	22.9%	.
Cc1cccc(C)c1NC(=S)/C(=C(\[O-])c1cccs1)[n+]1ccccc1	20µM*	?	2.2%
SMILES	VP16 counter	RORg inh	KinaseGlo FLuc
CC(C)CC(=O)NC(NC(=S)Nc1ccccc1)C(Cl)(Cl)Cl (centres undefined)	4.9%	16.9%	0.9%
COC(=O)/C(Cc1cc(Br)c(OC)c(Br)c1O)=N/O	6.9%	-2.4%	-0.5%
CCc1nn(C(C)C(=O)NCc2cccc(OC)c2)c(=O)c2cc3occc3n12 (centres undefined)	-11.7%	0.0%	.
O=C(O)c1ccc(NCc2ccc3c(c2)OCO3)cc1	1.26µM*	3.98µM*	-4.1%
COc1cccc(NC2=C(C#N)C(=O)NC(c3cccc(OC)c3O)S2)c1 (centres undefined)	-9.6%	?	.
CC(=O)c1ccc(N2CCN(C(=S)Nc3ccccc3)CC2)cc1	-25.3%	?	3.8%
COc1nc(OC)nc(N2CCC(NC(=O)C(Cc3cccc(OC)c3OC)NC(C)=O)CC2)n1 (centres undefined)	0.4%	-13.7%	.
Cc1ccc(CNC(=O)C2CCC(=O)N(Cc3ccc(Cl)cc3)C2)cc1F (centres undefined)	15.9%	0.0%	.
COc1cccc(-c2nc(-c3cccs3)no2)c1	?	12.6µM*	.
COc1ccc(CN=C(Nc2ccccc2)SC2CC(=O)NC2=O)cc1 (centres undefined)	-9.5%	12.6µM*	-2.5%
Cc1cc(/C=N/NC(N)=S)c(C)n1-c1cccc(Cl)c1	10µM*	2.82µM*	2.3%
CN1CCN(C(c2ccccn2)c2cc(Cl)c3cccnc3c2O)CC1 (centres undefined)	5.01µM*	1.41µM*	0.0%
Cc1ccc(Oc2nc(CN3CCOCC3)nc3sc4c(c23)CCC(C)C4)cc1C (centres undefined)	11.2µM*	7.94µM*	-1.9%
O=C(Nc1nc2cc3c(cc2s1)OCO3)c1cccc(N2C(=O)CCC2=O)c1	0.7%	-9.9%	.
CN(C)c1ncnc2ccc(-c3ccc4c(c3)OCO4)cc12	-3.0%	-3.3%	.
N#Cc1cccc(NC(=O)N2CC[C@@]3(CCCN(C(=O)c4cccc(F)c4)C3)C2)c1	-3.8%	-3.8%	-0.9%
COc1cc(C)c(C)cc1S(=O)(=O)NC1CC(C)(C)NC(C)(C)C1	-2.3%	?	.
COc1ccc(NC(=O)CSc2nncc3ccccc23)cc1	2.3%	34.8%	0.2%
CC1CCCC(C)N1/N=C/c1ccccc1Br (centres undefined)	-2.6%	2.0%	.
Cc1ccc(NC(=S)c2nc3ccccc3[nH]2)c(C)c1	?	14.1µM*	-13.8%
COc1cc(OC)cc(-c2cc3nc(C)c(CCC(=O)O)c(C)n3n2)c1	2.82µM*	0.708µM*	-4.8%
CC(C)CC(=O)Nc1ccc2oc(-c3cccnc3)nc2c1	1.0%	5.4%	-4.6%
CNC(=O)c1cc2c(cn1)[nH]c1ccccc12	-7.5%	-42.9%	-5.4%
CC(=O)c1ccc(-n2c(-c3cc(-c4ccco4)[nH]n3)n[nH]c2=S)cc1	12.9%	-25.7%	-1.8%
Nc1ncnc2c1nc(-c1ccccc1)n2[C@H]1O[C@@H](CO)[C@@H](O)[C@H]1O	.	.	-2.7%[7.66 µM]
SMILES	VP16 counter	RORg inh	KinaseGlo FLuc
CCOC(=O)c1c(C)[nH]c2ccc3c(c12)CN1CCc2cc(OC)ccc2[C@@H]1O3	?	39.9%	-1.7%
COc1ccc(NC(=O)NCCc2cccc(Cl)c2)cc1OC	-13.2%	9.4%	9.2%
Cc1ccc(/C=N/n2cc(-c3ccccc3)[nH]c2=S)s1	5.01µM*	0.447µM*	0.8%
CC(=O)c1c(C)[nH]c(C2=NNC(=NCc3ccccc3)SC2)c1C	-12.2%[10 µM]	12.6%	1.7%
Cc1ccc(C)c(C(=O)COc2ccc(C)nc2[N+](=O)[O-])c1	?	?	0.0%
Cc1ccc(C)c(OCCC(=O)NCCc2ccc(S(N)(=O)=O)cc2)c1	-1.9%	16.3%	.
O=C(CN1CCc2ccccc2C1)Nc1ccccc1C(F)(F)F	7.0%	22.4%	.
Cc1nnc(NC(=O)c2nc(S(=O)(=O)Cc3ccccc3C)ncc2Cl)s1	0.708µM*	3.55µM*	.
Cc1nn(-c2ccccc2)c(N2CCCC2)c1/C=N/NC(=S)Nc1cc(C(F)(F)F)ccc1Cl	2.82µM*	1.78µM*	-0.2%
Cc1ccc(NC(=S)Nc2ccccn2)c(C)c1	6.31µM*	0.794µM*	.
Cc1nc2cc(NC(=O)Nc3cccc4ccccc34)ccc2n1C	-3.3%	-13.9%	-23.5%
Cc1ccccc1-c1cc(-c2ccccc2O)n[nH]1	?	5.62µM*	0.8%
O=C(Nc1ccc(N2CCOCC2)c(Cl)c1)c1ccc2c(c1)OCCO2	?	0.794µM*	-0.9%
